LmPK inh: LmPK (Leishmania mexicana) enzyme inhibition; Q27686; Potency, µM (titrated, usually from 57.5 µM), hits mostly inhibitors; purified LmPK, Kinase-Glo ATP luminescence, 1 h; 290,000 compounds, 0.37% hits
Target sequence (Q27686 whole entry, looked up): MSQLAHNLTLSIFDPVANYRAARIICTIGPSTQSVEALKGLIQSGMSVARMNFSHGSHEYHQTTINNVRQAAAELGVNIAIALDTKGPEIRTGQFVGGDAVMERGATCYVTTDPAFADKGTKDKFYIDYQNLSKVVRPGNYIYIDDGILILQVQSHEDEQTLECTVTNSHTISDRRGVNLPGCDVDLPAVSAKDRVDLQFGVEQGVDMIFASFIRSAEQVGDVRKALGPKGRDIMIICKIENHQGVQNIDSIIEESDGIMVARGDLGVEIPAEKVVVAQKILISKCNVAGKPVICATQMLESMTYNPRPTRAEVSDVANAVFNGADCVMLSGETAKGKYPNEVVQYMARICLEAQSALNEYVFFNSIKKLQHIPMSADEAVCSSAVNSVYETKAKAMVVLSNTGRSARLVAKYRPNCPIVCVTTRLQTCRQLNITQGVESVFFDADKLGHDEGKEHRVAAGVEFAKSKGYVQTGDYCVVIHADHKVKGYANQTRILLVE
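Screened at intermediate enzyme activity to detect both inhibitors and activators: LmPK at 0.1 nM, with a 0.5 nM enzyme column as activation reference. PEP 0.5 mM, ADP 0.1 mM; ATP detected by luminescence after 1 h.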
RE007 growth inh: less growth of the S. pombe RE007 Vpr strain; AID 651644; Potency, µM (doses to about 92.2 µM), usual class: inhibitors; 360,000 compounds, 0.21% hits; S. pombe RE007 Vpr strain, BacTiter-Glo ATP luminescence, 24 h; active = well fitted falling curve with a large enough effect; inconclusive = small, poorly fitted or top-dose-only effect; inactive = no such curve, though single readings can be large or run the other way; also: nearly all actives have a fitted effect of over 50% in size
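Fission yeast RE007 carrying one integrated HIV-1 vpr copy, seeded at OD 0.01 in PMG+AL medium with 23 nL pinned compound. Grown 24 h at 30 degrees; viability read by BacTiter-Glo luminescence after 5 min.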
Sm TGR block: blocks Schistosoma mansoni thioredoxin glutathione reductase; Q962Y6; purified TGR, DTNB reduction, TNB absorbance 405 nm; Potency, µM (doses to about 114 µM), actives largely listed as inhibitors; 360,000 compounds, 3% hits; also: nearly all actives have a fitted effect of over 60% in size
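TGR 20 nM + NADPH 100 uM (dispensed conc.), cpd preinc 15 min RT; start with NADPH (500 uM addition) then DTNB (15 mM addition). Kinetic TNB absorbance, 405 nm filter. Four-parameter Hill fit across titration.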
Tb PYK inh: blocks Trypanosoma brucei pyruvate kinase; Q57TT1; 410,000 compounds, 0.12% hits; TbPYK enzyme, Kinase-Glo Plus ATP luminescence, 45 min; Potency, µM (series often up to 76.8 µM), actives largely listed as inhibitors; also: nearly all actives have a fitted effect of over 50% in size
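T. brucei PYK with substrate was exposed to pin-transferred compounds across a concentration series, then started with 130 uM ADP (final). After 45 min at room temperature, Kinase-Glo Plus luminescence was read, normalized and curve-fitted.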
Each line names hits and unclear results; the compound was inactive in the other large screens. In the library only some 3% were active in any assay of this set; here they are far more common. Unless noted, calls follow the shape of the dose curve; as a rule, active = well fitted curve in the direction sought with a large enough effect; inconclusive = small, poorly fitted or top-dose-only effect, or another doubt; inactive = no such curve, though single readings can be large; an effect the other way counts as inactive or inconclusive.

COc1ccc2c(c1)CCc1c(C(=O)Nc3c(C)nn(Cc4ccc(Cl)cc4)c3C)noc1-2	none (no result: LmPK inh, RE007 growth inh)
COc1ccccc1C(=O)Nc1ccc2c(c1)CC1(C(=O)N(C)C(=O)N(C)C1=O)C1CCCN21 (stereo not drawn)	Sm TGR block 35µM
Cc1ccc(CS(=O)(=O)c2ccc(C(=O)N3CCN(c4ccccn4)CC3)cc2[N+](=O)[O-])cc1	Sm TGR block 32µM
O=C(O)CC(O)CC(O)/C=C/c1c(C2CC2)nc2ccccc2c1-c1ccc(F)cc1 (stereo not drawn)	none (no result: LmPK inh, RE007 growth inh, Sm TGR block)
COc1cc(C2/C(=C(/O)c3ccc(OCC(C)C)cc3)C(=O)C(=O)N2CCN(C)C)ccc1O (stereo not drawn)	Sm TGR block 45µM
CC(=O)N1CCC2(CC1)CN(C(c1ccccc1)c1ccccc1)C2	none (no result: LmPK inh, RE007 growth inh, Sm TGR block)
CC1CCCC(NC(=O)COC(=O)/C=C/c2ccco2)C1C (stereo not drawn)	Sm TGR block 44.7µM (no result: LmPK inh)
O=C1CCCC(O)=C1C(C#Cc1ccccc1)C1=C(O)CCCC1=O	LmPK inh inconclusive, RE007 growth inh inconclusive, Sm TGR block 3.16µM, Tb PYK inh inconclusive
CC(C)(C)CN1CCNC(=O)C1CC(=O)NCCc1cnn(-c2ccccc2)c1 (stereo not drawn)	Sm TGR block inconclusive
O=C1CCCCCN1Sc1ccccc1	RE007 growth inh 13µM
CN(C)S(=O)(=O)c1cc(NC(=O)CN2CCCc3ccccc32)ccc1Cl	Sm TGR block inconclusive
O=C(NCc1ccccc1F)C(=O)NCC(c1ccc2c(c1)OCO2)N1CCOCC1 (stereo not drawn)	none (no result: LmPK inh, RE007 growth inh)
Cc1cccc(NC(=O)c2cc3ccccc3oc2=O)c1	none
O=C(N/N=C/c1cc(Br)c(Br)o1)c1ccc2c(c1)OCCO2	Sm TGR block 11µM
Cc1cc(/C=C2/C(=O)NC(=O)N(C)C2=O)c(C)n1-c1ccccc1	RE007 growth inh inconclusive (no result: Sm TGR block)
COc1ccc(CCNC(=O)c2sc3nc4n(c(=O)c3c2C)CCCC4)cc1OC	Sm TGR block 35µM (no result: LmPK inh, RE007 growth inh)
CCc1ccc(NC(=O)c2sc3nc4n(c(=O)c3c2C)CCC4)cc1	none
CCOC(=O)C1CCN(C(=O)CNC(=O)c2nn(-c3ccc(OC)cc3)c(=O)c3ccccc23)CC1	none
O=C(O)C(=O)Nc1cccc(C2=NN=N[N]2)c1	none (no result: LmPK inh, RE007 growth inh, Sm TGR block)
Cc1nc2ccccc2c(=O)n1-c1cccc(NC(=O)c2cccs2)c1	none (no result: LmPK inh)
COCc1ccc(C(=O)Nc2ccccc2C(=O)NCc2cccnc2)cc1	none
Cc1cc(C=O)c(C)n1-c1cc(C(F)(F)F)ccc1N1CCOCC1	Sm TGR block 50µM
COC(=O)C1=C(O)/C(=C\c2cc(C)n(-c3ccccc3F)c2C)N=C1C	Sm TGR block 25µM
Cc1ccc(S(=O)(=O)/N=C2\C=C(NS(=O)(=O)c3ccccc3)C(=O)c3ccccc32)c(C)c1	none (no result: LmPK inh, Sm TGR block)
Cc1c(CCOC(=O)C23CC4CC(CC(C4)C2)C3)sc[n+]1CC#N	Sm TGR block 4.47µM
Cc1ccc(N(CC2CO2)S(=O)(=O)c2ccc(C)cc2)cc1 (stereo not drawn)	Sm TGR block inconclusive
CCCOc1cccc(C(=O)NC(=S)Nc2ccccc2)c1	Sm TGR block inconclusive
CCOC(=O)c1cc2c(=O)n3ccccc3nc2n(CC2CCCO2)c1=NC(=O)c1ccccc1OCC (stereo not drawn)	none (no result: LmPK inh, RE007 growth inh)
O=c1c(CN2CCN(Cc3ccccc3)CC2)coc2ccc(Cl)cc12	RE007 growth inh inconclusive, Sm TGR block 7.1µM
S=c1nc(-c2ccccc2)n(CCCN2CCOCC2)c2c1CCCC2	Sm TGR block inconclusive
Cc1ccc(/C=C/C(=O)N2CCc3ccccc32)o1	LmPK inh inconclusive, Sm TGR block 45µM, Tb PYK inh 20µM
Oc1c(C(Nc2cccc(C(F)(F)F)c2)c2cccnc2)ccc2cccnc12 (stereo not drawn)	Sm TGR block 0.708µM
CC(=O)c1ccc(NC(=O)Cn2nc(C(F)(F)F)c3c2CCCC3)cc1	none (no result: LmPK inh, RE007 growth inh)
COc1ccc(S(=O)(=O)CCC(=O)Nc2c(C)cccc2C)cc1	Sm TGR block 40µM
COC(=O)CCNC(=O)N1CCN(c2nnc(C)c3c(C)n(-c4ccc(Cl)cc4)nc23)CC1	none (no result: LmPK inh, RE007 growth inh)
COc1cccc(C#CC2=CC(=O)CC(C)(C)C2)c1	none (no result: LmPK inh, Sm TGR block)
Cc1cccc(-c2[nH]c(C(C)(C)C)nc2-c2ccc3nccnc3c2)n1	none (no result: LmPK inh, RE007 growth inh, Sm TGR block)
O=C(c1csnn1)N1CCC2(CC1)CCN(c1ccccc1)CC2	none (no result: LmPK inh, RE007 growth inh, Sm TGR block)
CSCC[C@H](NC(=O)C1CCN(S(=O)(=O)c2ccc(C)cc2)CC1)C(=O)NCc1ccco1	Sm TGR block 45µM
COc1ccc(OC)c(-n2c(-c3ccccc3)n[nH]c2=S)c1	LmPK inh 2.24µM, Tb PYK inh 11.2µM
COc1ccc(S(=O)(=O)CCC(=O)NCCc2ccc(C)cc2)cc1	Sm TGR block 32µM
Cc1ccc(O)c(CNc2ccccn2)c1	none
C=C(C)CSc1nc(N)c(C#N)c(-c2ccc(C)cc2)c1C#N	Sm TGR block 35.5µM
COc1cccc(N2C(=O)NC(=O)/C(=C/c3ccc4c5c(cccc35)CC4)C2=O)c1	Sm TGR block 25.1µM (no result: RE007 growth inh, Tb PYK inh)

Source: PubChem (National Center for Advancing Translational Sciences (NCATS))
